Screens deposited in PubChem BioAssay by several laboratories.
tim23-1 inh = growth inhibitors of tim23-1 mutant yeast, primary screen, luminescence, uHTS | S. cerevisiae tim23-1 growth, BacTiter-Glo luminescence, 24 h | inhibition, % at 20 µM | hit rate 1.3% among 330,000;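 active = growth inhibition of the mutant yeast at or above 50%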;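 note: temperature-sensitive mutant grown at 25 °C; plate controls were DMSO-treated mutant yeast for no effect and medium wells lacking yeast for full effect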
SKKanGAS inh = S. pyogenes SKKanGAS growth inhibitors in kanamycin, primary screen, streptokinase expression inhibitor project, SKKanGAS strain, BacTiter-Glo luminescence; hit rate 1.3% among 300,000; inhibition, % at 7.5 µM; AID 1662, 2009; 6 h;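 active = mean replicate score, as percent of positive control median, at least 50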;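 note: strain carries kanamycin resistance gene driven by streptokinase promoter and grows in 40 µg/ml kanamycin; loss of luminescence reflects streptokinase promoter inhibition or plain growth inhibition; 0% = median of DMSO wells and 100% = positive control at its reference dose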
NALP3 yeast inh = NALP3 inflammasome inhibitors in reconstituted yeast, primary screen, luminescence, uHTS; Yeast reconstituted NLRP3/ASC/caspase-1, beta-gal luminescence, 24 h; inhibition, % at 10 µM; hit rate 0.39% among 330,000;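 active = inhibition of 50% or more; inactive = inhibition below 50%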;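 note: plate controls were induced DMSO wells for no effect and uninduced yeast grown without galactose for full effect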
tim10-1 inh = growth inhibitors of tim10-1 mutant yeast, primary screen, luminescence, uHTS; S. cerevisiae tim10-1 ts strain growth, BacTiter-Glo, 24 h; inhibition, % at 20 µM; hit rate 2.2% among 330,000;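 active = inhibition of at least 40%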;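 note: mutant grown at 25 °C; 0% = DMSO wells with yeast and 100% = wells holding no yeast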
TIM10 inh = growth inhibitors of isogenic TIM10 control yeast, primary screen, counter-screen for tim10-1 yeast inhibitor project, luminescence, uHTS. S. cerevisiae TIM10 strain growth, BacTiter-Glo luminescence, 24 h. inhibition, % at 10 µM. hit rate 1.4% among 330,000;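 active = inhibition of 40% or more at the single tested concentration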;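 note: wild-type TIM10 isogenic control strain grown at permissive 25 °C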
tim10-1 conf = growth inhibitors of tim10-1 mutant yeast, confirmation, single concentration, luminescence, S. cerevisiae. hit rate 56% among 7,400. shares compounds with tim10-1 inh. S. cerevisiae tim10-1 ts strain growth, BacTiter-Glo, 24 h. inhibition, % at 20 µM;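 active = inhibition of yeast growth at or above a set limit in either of two repeat tests at 20 µM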;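 note: tim10-1 mutant grown at permissive 25 °C to find synthetic lethal compounds; 0% = DMSO yeast wells and 100% = medium wells without yeast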
The depositor's hits bear a star; / = no result shown. This is a sample that favours compounds with a hit; in the whole collection about 4.6% have one here.

SMILES	tim23-1 inh	SKKanGAS inh	NALP3 yeast inh	tim10-1 inh	TIM10 inh	tim10-1 conf
CC(=O)c1ccc(NC(=S)NC(=O)Cc2ccc(Cl)cc2)cc1	-22	-3	15	-28	-8	/
O=C(CSc1nccc(=O)[nH]1)NN(c1ccccc1)c1ccccc1	5	5	-11	8	4	/
Fc1cccc(F)c1CSc1nc2ccccc2[nH]1	32	0	26	43*	35	30
Cc1sc(N)nc1C12CC3CC(CC(C3)C1)C2	17	1	27	46*	20	16
CC(C)(C)OC(=O)N1CCC(Cc2cc(-c3cccc(Br)c3)no2)(C(=O)O)CC1	23	9	2	5	9	/
CCCc1cc(-c2nc(N)ncc2-c2csc(C)n2)c(O)cc1OC	30	-14	9	43*	40	27
COc1ccc(Nc2nc(N)c(C(=O)c3ccc(OC)cc3)s2)cc1	37	12	16	44*	20	0
O=C(CN1CCN(c2ccccc2O)CC1)NNC(=O)c1ccc(Cl)cc1	5	3	-1	-10	-4	/
CCOC(=O)c1sc(-c2ccc(F)cc2)cc1N	45	10	-41	42*	27	39*
Cc1ccc(NC(=S)N(CCN2CCOCC2)Cc2ccccc2F)cc1Cl	6	-4	-3	37	35	/
CCOC(=O)c1csc(NNC=O)n1	16	-9	-6	7	8	/
N/C(=N\OC(=O)c1ccco1)c1ccccc1	21	-26	9	14	9	/
CN1CCN(C(=S)c2cn(Cc3ccc(F)cc3)c3ccccc23)CC1	18	-4	21	3	-2	/
COc1ccc(CNC(=O)Cn2nc(C(F)(F)F)c3c2CCC3)cc1	28	3	6	42*	21	21
COC(CN(C(=O)CCl)C(C(=O)NC1CCCCC1)c1ccc(Cl)cc1)OC (configuration not stated)	38	-4	4	43*	34	30
CNC(=O)c1cc(Oc2ccc(NC(=O)Nc3ccc(Cl)c(C(F)(F)F)c3)cc2)ccn1	33	/	19	21	24	/
O=C(NCc1ccccc1)c1nnc(CS(=O)(=O)c2ccccc2)o1	6	0	15	13	-3	/
CCC(=O)N1c2ccc(S(=O)(=O)CCC(=O)N3CCn4c3nc3ccccc34)cc2CC1C (configuration not stated)	6	-3	-15	45*	17	29
COc1cccc(/C=N/n2c(C3CCCCC3)n[nH]c2=S)c1O	47	-1	23	48*	36	33*
O=C1c2cccc3cccc(c23)C(=O)N1c1nccs1	-4	3	-5	8	5	/
COc1ccc(-n2ccnc2CN2CCCC(CO)(Cc3cccc(OC)c3)C2)cc1 (configuration not stated)	18	17	14	41*	20	22
Cc1cc(SCC(=O)NC(=O)NCc2ccco2)nc2ccccc12	48	8	11	43*	32	35*
NNC(=O)c1ccc(Cn2cc(Cl)cn2)o1	3	2	10	14	3	/
Nc1cc(Cl)ccc1Oc1ccc2ccccc2c1	28	-1	18	61*	9	57*
COCCN1Cc2cccc(C(=O)Nc3ccc(C)cc3)c2C1=O	23	11	13	43*	17	28
SMILES	tim23-1 inh	SKKanGAS inh	NALP3 yeast inh	tim10-1 inh	TIM10 inh	tim10-1 conf
O=C(/C=C/c1ccccc1[N+](=O)[O-])NCCN1C(=O)S/C(=C\c2ccc(F)cc2)C1=O	14	-7	1	9	10	/
C[N+]1=C(/C=C/Nc2ccccc2Cl)C(C)(C)c2ccccc21	3	6	6	0	0	/
CN(C)S(=O)(=O)Nc1cc(Cl)cc(Cl)c1	20	20	-42	27	22	/
CCSc1nnc(NC(=O)c2cc(C)nc3ccccc23)s1	-4	22	21	19	3	/
COc1ccc(C)cc1NC(=O)CCN1CC(C)OC(C)C1 (configuration not stated)	2	0	18	7	-13	/
N/C(=N\OC(=O)CCCc1ccccc1)c1cccc([N+](=O)[O-])c1	32	2	-7	46*	35	42*
CCCC(=O)Nc1sc2c(c1C(=O)Nc1ccccn1)CCCC2	25	7	26	45*	25	23
CC(Oc1ccc(F)cc1Br)c1nc2ccccc2c(=O)[nH]1 (configuration not stated)	26	-2	36	6	15	/
Cc1ccccc1-c1nc(CS(=O)(=O)CC(=O)NC2CCCCC2C)c(C)o1 (configuration not stated)	15	-6	20	41*	14	-2
CCCCOP(=O)(c1ccc(N(C)C)cc1)C(O)c1ccccc1F (configuration not stated)	24	-12	0	43*	31	21
Cc1ccc(S(=O)(=O)N2CCN(C(=O)c3cc4c(s3)CCCC4)CC2)c(C)c1	33	/	7	22	18	/
CCC(C(=O)c1ccc(O)cc1)c1ccccc1 (configuration not stated)	24	-3	-66	46*	20	28
CCOC(=O)c1ccc(NC(=O)c2nc[nH]c2C(=O)N(C)Cc2ccccc2)cc1	33	9	11	42*	10	28
Cc1nc(SCC(=O)NCc2ccc3c(c2)OCO3)nc(C)c1C	17	/	7	10	8	/
Cn1c(=O)n(C)c2cc([N+](=O)[O-])c(N3CCN(S(=O)(=O)c4ccc5ccccc5c4)CC3)cc21	26	-3	17	21	18	/
Cc1ccc(-n2c(O)c(C=Nc3ccc4c(c3)OCO4)c3ccccc3c2=O)cc1C	-40	11	-3	6	-6	/
CC(C)c1nc2oc3c(NCc4cccnc4)ncnc3c2c2c1CCC2	-10	-22	-2	26	10	/
